In PubChem BioAssay AID1903 (Southern Research Specialized Biocontainment Screening …, 2009) one finds inhibition data, which are given here for 28 compounds.

Molecules are shown by their SMILES. Screen size: about 310,000 compounds; about 1,200 (0.39%) were called active. No rule for the calls is given here. A selection follows. Measured potencies and affinities stand elsewhere.

For orientation: inhibition means the drop in the measured response relative to a control, in per cent.

The target of this assay is Large T antigen (Simian virus 40) (UniProt P03070). Kind of assay: TAg ATPase/helicase activity blockers – biochemical (AID 1903). To be noted: SV40 large T antigen ATPase/helicase inhibition assay; at 20 µM; hits give high values.
Chain of Large T antigen (Simian virus 40) (P03070 whole entry, looked up): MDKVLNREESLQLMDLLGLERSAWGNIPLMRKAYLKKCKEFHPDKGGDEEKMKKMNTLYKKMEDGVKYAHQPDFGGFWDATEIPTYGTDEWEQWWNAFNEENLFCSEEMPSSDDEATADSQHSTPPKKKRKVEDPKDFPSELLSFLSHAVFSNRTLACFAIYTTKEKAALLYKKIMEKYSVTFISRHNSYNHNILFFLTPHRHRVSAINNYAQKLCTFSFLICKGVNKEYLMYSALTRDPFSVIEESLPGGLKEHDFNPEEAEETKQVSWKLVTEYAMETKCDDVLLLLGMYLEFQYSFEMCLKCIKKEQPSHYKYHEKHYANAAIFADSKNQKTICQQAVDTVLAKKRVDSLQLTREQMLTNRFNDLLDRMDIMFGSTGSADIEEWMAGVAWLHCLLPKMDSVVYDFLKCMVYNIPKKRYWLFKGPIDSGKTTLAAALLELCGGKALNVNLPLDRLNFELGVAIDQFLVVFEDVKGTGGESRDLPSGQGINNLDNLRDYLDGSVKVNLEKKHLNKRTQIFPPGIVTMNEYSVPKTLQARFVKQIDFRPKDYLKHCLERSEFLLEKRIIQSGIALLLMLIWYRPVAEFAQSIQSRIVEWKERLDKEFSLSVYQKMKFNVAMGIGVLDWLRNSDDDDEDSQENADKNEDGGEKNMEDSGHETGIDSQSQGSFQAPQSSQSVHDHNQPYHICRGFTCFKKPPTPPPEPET
As to `COc1cccc(NC(=S)N2CCCC2c2ccc(OC)c(OC)c2)c1` (stereo not drawn), the inhibition was 12.4% (inactive).
The result for `O=C(O)c1ccccc1NS(=O)(=O)c1cccc(C(F)(F)F)c1` reads 9.6% (inactive); that for `O=c1c2ccccc2sn1-c1ccc(S(=O)(=O)N2CCCC2)cc1`, 9.42% (inactive).
Next, `Cc1ccc(-c2nn(C)c(=O)c3ccccc23)cc1S(=O)(=O)N1CCCC1`: 0.12% (inactive); `O=C(O)c1ccccc1NS(=O)(=O)c1ccc2ccccc2c1`: -0.61% (inactive); `CCn1nc(C(=O)OCc2cccc(S(=O)(=O)N(C)C)c2)c2ccccc2c1=O`: 8.67% (inactive).
As to `CN(C)S(=O)(=O)c1cccc(N2C(=O)CC3(CCCCC3)CC2=O)c1`, the inhibition was 7.26% (inactive).
Next, `CC(C)=CCc1c(O)ccc2c1OC(c1ccc(O)c(O)c1)CC2=O` (stereo not drawn): 17% (inactive); `O=C1CC(c2ccc(O)c(O)c2)Oc2cc(O)cc(O)c21` (stereo not drawn): 45.5% (inactive).
Take `Cc1ccc(OCCCCN2CCC(C)CC2)c(Br)c1`: the inhibition was 3.72% (inactive).
For `Cc1ccc(C=C2C(=O)c3ccccc3C2=O)o1`, the inhibition was 12.7% (inactive).
Turning to `O=C1/C(=C\c2ccc(Br)o2)Cc2ccccc21`, the inhibition is 6.99% (inactive).
As to `O=C(COc1ccc(F)cc1F)N1CCCCCCC1`, the inhibition is 1.37% (inactive).
Next, `Oc1cccc(NC(=S)Nc2ccccc2)c1`: 21.3% (inactive); `Cc1cccc(OCC(=O)Nc2ccc(N3CCCC3)cc2)c1C`: -18.4% (inactive); `O=C(NC(=S)Nc1ccc(Cl)cc1)c1cncc(Br)c1`: 10.2% (inactive).
`O=C(O)c1ccc(NC(=S)NC(=O)c2cncc(Br)c2)cc1`: the inhibition was 13.1% (inactive).
In the case of `COc1ccc(NC(=S)NC(=O)c2ccccc2Cl)cc1`, the inhibition is 9.58% (inactive).
Consider `O=C(NC(=S)Nc1ccccc1O)c1ccccc1Cl`, for which the inhibition is 13.8% (inactive).
As for `CCOc1ccc(-c2ccc3nnc(SCC(=O)NCC4CCCO4)n3n2)cc1` (stereo not drawn), the inhibition was 20.9% (inactive).
With `c1ccc2cc(Cn3ccnc3)ccc2c1`, the inhibition is 5.43% (inactive).
As to `C/C(=N\NC(=O)COc1ccc(C)cc1[N+](=O)[O-])c1cccs1`, the inhibition is 15% (inactive).
In the case of `N#Cc1ccc(CSc2nc(N)cc(N)n2)cc1`, the inhibition was -0.44% (inactive).
On to `Cn1c(=O)c2ccccc2n2c(=S)[nH]nc12`, for which the inhibition was 1.39% (inactive).
For `CC(C)CCn1c(=O)c2ccccc2n2c(CN3CCCC3)nnc12`, the inhibition was 15.1% (inactive).
Next, `CCOCCCn1c(=O)c2ccccc2n2c(=S)[nH]nc12`: 31.1% (inactive).
As for `CC(C)CCn1c(=O)c2ccccc2n2c(CCl)nnc12`, the inhibition is 12.5% (inactive).
As to `O=C(Nc1ccc(S(=O)(=O)Nc2ncccn2)cc1)c1cnc(Cl)c(Cl)c1`, the inhibition was 24.8% (inactive).
